TEAD-YAP inh: TEAD-YAP interaction inhibition; HEK-TIYL cells, TEAD-Gal4/YAP UAS-luciferase luminescence; inhibition, % at 9.12 µM; hit rate 1.4% among 640,000; AID 1259422; in the data active means inhibition above about 32%;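 further: 0% = median of test compound wells and 100% = reference inhibitor wells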
GPR151 activ: activates the human receptor GPR151; PathHunter beta-arrestin GPR151 cells, luminescence; activation, % at 11.2 µM; hit rate 1% among 650,000; in the data active means activation above about 4.9%;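 further: 0% = median of compound wells and 100% = cells with positive control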
Target sequence (Q8TDV0 whole entry, looked up): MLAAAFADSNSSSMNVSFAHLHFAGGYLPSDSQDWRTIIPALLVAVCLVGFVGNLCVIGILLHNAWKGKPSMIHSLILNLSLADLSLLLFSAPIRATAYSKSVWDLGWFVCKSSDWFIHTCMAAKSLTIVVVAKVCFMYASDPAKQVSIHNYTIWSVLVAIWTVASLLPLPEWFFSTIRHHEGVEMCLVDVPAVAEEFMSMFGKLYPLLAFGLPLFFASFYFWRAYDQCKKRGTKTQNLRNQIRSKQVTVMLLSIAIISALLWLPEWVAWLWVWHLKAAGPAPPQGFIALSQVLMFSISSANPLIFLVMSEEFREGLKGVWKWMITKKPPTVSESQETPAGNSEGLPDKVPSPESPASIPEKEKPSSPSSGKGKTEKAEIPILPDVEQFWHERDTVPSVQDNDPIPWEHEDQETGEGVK
MITF inh: human MITF inhibition, primary screen. O75030. AlphaScreen MITF homodimerization, bead proximity signal. inhibition, % at 2.6 µM. hit rate 0.91% among 650,000; in the data active means inhibition above about 50%;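 further: 0% = vehicle wells with protein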
FBW7 act: human FBW7 E3 ligase activation, primary screen | Q969H0 | AlphaScreen FBW7–phospho-cyclin E peptide binding, activator screen | normalized activity (activation), % at 26.1 µM | hit rate 0.13% among 650,000 | AID 1259310; in the data active means normalized activity above about 1.9%;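 further: purified mutant Fbw7 with reduced substrate affinity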
GPR151 confirm: confirmation of human GPR151 activators; shares compounds with GPR151 activ; GPR151 PathHunter beta-arrestin cells, luminescence, 90 min; % of EA-reagent control over plate median; activation, % at 11.2 µM; 6,700 tested, under 10 active;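 active means mean percent activation across replicates above the confirmation screen cutoff of 4.91%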
GPR119 counter: activates human GPR119 in a GPR151 counter-screen. shares compounds with GPR151 activ. GPR119 PathHunter beta-arrestin cells, luminescence, 90 min; 0 = compound-well median, 100 = enzyme-acceptor control. activation, % at 11.2 µM. hit rate 0.3% among 6,700. AID 1508611;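 active means mean percent activation in the counterscreen above 29.09%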;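 further: counterscreen on off-target GPR119 to flag nonselective hits from the GPR151 activator screen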
* = called active by the depositor; / = not tested or not shown; ! = a repeat was not active. Hits are enriched below; roughly 3.5% of the tested compounds scored in any of these assays.

SMILES	TEAD-YAP inh	GPR151 activ	MITF inh	FBW7 act	GPR151 confirm	GPR119 counter
CCCN1C(=O)CC(c2ccco2)Sc2ccccc21 (stereo not given)	1	5.3*	4	0	-1	-1
CC(=O)n1nc(NCc2ccccc2)nc1NCc1ccccc1	-1	0	-6	0	/	/
O=C(NC(=S)Nc1ccc(Cc2ccncc2)cc1)c1ccc(Cl)cc1Cl	22	0	-2	0	/	/
CCOc1ccc(/C(O)=C2/C(=O)C(=O)N(CCN(CC)CC)C2c2ccc(OC)c(OC)c2)cc1C (stereo not given)	-10	6.6*	0	0	0	-5
CCOc1cc2c(cc1OCC)C(c1ccc(O)c(Cl)c1)NCC2 (stereo not given)	7	0	7	0	/	/
O=C1N=C(N2CCOCC2)S/C1=C\c1cccc2ccccc12	-40	6.1*	17	0	0	-3
COc1ccc(C(=O)N2CCC(N3CCC(C)CC3)CC2)cc1	7	6.5*	28	0	1	-1
FC(F)(F)c1cccc(-n2cc(-c3ccccc3)c3c(N4CCCC4)ncnc32)c1	4	2	-2	0	/	/
O=S1(=O)CCC(N=Cc2ccccc2O)C1 (stereo not given)	-8	0	-8	0	/	/
CCOC(=O)c1ccc(NC(=O)CCSc2nc(N)c3c(C)c(C)sc3n2)cc1	1	6.8*	1	0	0	0
Cc1nc2nc(SCC(=O)Nc3cccc(Cl)c3)nn2c(C)c1Cc1ccccc1Cl	5	0	-2	0	/	/
Nc1c(Cl)ncnc1N1CCN(c2ncnc(Cl)c2N)CC1	-3	5.4*	-3	0	0	7
Cc1ncn(-c2ccc(Nc3ncc4cccc(-c5ccccc5F)c4n3)cc2)n1	-14	-2	28	1	/	/
O=C(Nc1cccc2ccccc12)c1nn2c(c1Br)NC(c1cccs1)CC2C(F)(F)F (stereo not given)	-7	2	2	0	/	/
Cc1ccc(OC(=O)/C(=C/c2nc3ccccc3n2Cc2ccc(Br)cc2)c2ccc(C)cc2)cc1	-1	0	-1	0	/	/
CCOC(=O)C1(Cc2ccc(Cl)cc2)CCN(CCC(C)O)CC1 (stereo not given)	6	5.0*	15	0	0	-11
O=C(NCc1ccc(Cl)cc1)c1cc(C2CC2)on1	-14	1	-5	0	/	/
COc1ccc(N2C(=O)c3cc(Cl)c(Cl)cc3C2=O)cc1	5	1	1	0	/	/
Cc1cc(CC(=N)N)c(C)cc1CC(=N)N	-5	5.4*	6	0	-1	-12
Cc1cccc(NC(=O)c2nc(S(C)(=O)=O)ncc2Cl)c1	-19	-1	7	0	/	/
Cc1cc(C)nc(Nc2n[nH]c(COc3ccccc3)n2)n1	-14	5.7*	6	0	-1	-2
O=C(NN1C(=O)C2C3C=CC(C3)C2C1=O)c1ccc(Cl)cc1Cl (stereo not given)	-2	0	12	0	/	/
CC(C)[C@@H](OCc1ccccc1)[C@H](C)/C=N/O[C@H](C)c1cn([C@H](CO)Cc2ccccc2)nn1	/	6.1*	-1	0	0	5
O=C(CCc1nnc(C2(c3ccc(Cl)cc3)CCC2)o1)NCc1ccccn1	8	5.1*	13	0	0	-6
CCCC(=O)NCCc1ccc(F)cc1	-11	19*	-6	0	1	7
SMILES	TEAD-YAP inh	GPR151 activ	MITF inh	FBW7 act	GPR151 confirm	GPR119 counter
CCCCN(CCCC)c1nc(C)cc(=O)[nH]1	5	5.1*!	-5	0	0	-1
CN(CCO)C(=O)c1cc(COc2cccc3cnccc23)on1	-5	6.7*	19	0	1	-3
Cc1cc(C)c(NC(=O)/C(C#N)=C\c2ccco2)c(C)c1	5	6.3*	-16	0	-1	-1
CC(=O)N1CCN(Cc2ccc3c(c2)CN(Cc2cnn(-c4ccccc4)c2)CCO3)CC1	19	0	10	0	/	/
CC[C@@H](C(=O)C(C)[C@@H](O)[C@H](C)CCc1ccc(C)c(O)c1C(=O)O)C1OC(CC)(C2CC[C@](O)(CC)[C@H](C)O2)C[C@@H]1C (stereo not given in full)	-11	13*!	6	1	3	51*
CCNS(=O)(=O)c1ccc(Cl)c(OC)c1	-6	8.0*	-5	0	0	0
CCOc1ccc(NC(=O)C(=O)N/N=C/c2cccc(Br)c2)cc1	0	0	8	0	/	/
N[C@H](CCc1ccccc1)c1nc2ccc(-c3cn[nH]c3)cc2c(=O)[nH]1	-4	1	17	-1	/	/
Cc1c(C(=O)NC(=S)Nc2ncccc2O)cccc1[N+](=O)[O-]	0	5.4*	-4	0	0	-5
CC(=O)N1CCc2c(sc(NC(=O)c3ccc(C(C)(C)C)cc3)c2C#N)C1	4	0	-1	0	/	/
COCC(=O)NCC1CCC2(CCN(C/C(C)=C/c3ccccc3)CC2)O1 (stereo not given)	5	5.1*	-4	0	1	10
CCOc1ccc(NC(=O)CSc2nc3n[nH]c(C)c3c(=N)n2-c2ccc(OCC)cc2)cc1	30	-1	1	0	/	/
COc1ccc(CN2CCN(C(=O)c3ccccc3)CC2)cc1Br	6	-2	46	0	/	/
C[C@H](CCC(=O)O)[C@H]1CC[C@H]2[C@@H]3[C@@H](O)C[C@@H]4C[C@H](O)CCC4(C)[C@H]3CCC12C (stereo not given in full)	/	4	-12	0	/	/
Cc1ccc(-c2noc(-c3ccco3)n2)cc1	-7	-5	0	0	/	/
O=C(CC(NCc1ccccn1)C(=O)O)Nc1cccc([N+](=O)[O-])c1 (stereo not given)	-3	-1	43	0	/	/
Cc1ccc(-c2[nH]c(-c3c[nH]c4ccccc34)nc2-c2ccccc2)cc1	-2	0	-4	0	/	/
Cc1[nH]n(-c2ccccc2)c(=O)c1C(c1cccc(Br)c1)c1c(C)[nH]n(-c2ccccc2)c1=O	1	-1	0	-1	/	/
CC(=O)Nc1cccc(-c2csc(Nc3ccccc3Cl)n2)c1	-67	5.0*	1	0	0	5
Cc1c(Cl)cccc1NS(=O)(=O)c1cc2c3c(c1)C(C)C(=O)N3CCC2 (stereo not given)	-1	1	4	0	/	/
OCCOCCN(CCOCCO)Cc1ccccc1	6	0	-2	0	/	/
CN1CCN(CCCNC(=O)CCCNC(=O)Cn2cnc3sc4c(c3c2=O)CCCC4)CC1	-4	6.0*	14	0	0	0
CCOc1ccc(C(=O)O/N=C(\N)c2cccnc2)cc1OCC	-19	-1	-5	0	/	/
COC(=O)C1=C(NC(=O)c2ccccc2Br)CCS1	1	5.0*	0	0	0	11
CC1CCCCC1NC(=O)CCn1nc(-c2ccc(Cl)cc2)ccc1=O (stereo not given)	1	1	-1	0	/	/

Screens deposited in PubChem BioAssay by The Scripps Research Institute Molecular Screening Center.
